This is part of a sample that, as a whole, favours compounds with a hit. Of some 79,000 tested, about 15% had one in any assay. Calls of active or inactive are those of the source. No stated cut-off is given here; in the data, active means growth inhibition above about 70%; inactive means the rest. Where a SMILES comes first, the peptide text is derived from it. Bridges are numbered along the chain shown (N, C = ends). Roman numbers before positions name the chains, in order. [ ]: non-standard residue; d: D form. The star is where a group is joined. ξ: configuration not given here. PhAc = O=C(Cc1ccccc1)*; ξP = O=C(O)C1CCCN1
Experiments:
[1] = NCI Yeast Anticancer Drug Screen. Data for the rad50 strain (AID 155);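 further: 0% = growth of vehicle-only cultures of the same strain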; details: S. cerevisiae rad50 strain growth inhibition; at 50.0 µM; stronger effect = higher value
Summary of the method: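 Relative growth inhibition (compound vs vehicle) was measured in yeast with a defined repair-gene alteration.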

[2] = NCI Yeast Anticancer Drug Screen. Data for the mec2-1 strain (AID 157); details: S. cerevisiae mec2-1 strain, at 50.0 µM, stronger effect = higher value
Summary of the method: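 mec2-1 yeast strain, carrying an alteration in DNA damage repair or cell cycle control, was exposed to compounds; growth inhibition was measured relative to vehicle-treated controls.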

[3] = NCI Yeast Anticancer Drug Screen. Data for the sgs1 mgt1 strain (AID 161);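 further: 0% = growth of cultures given vehicle only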; details: S. cerevisiae sgs1 mgt1 strain, at 50.0 µM, stronger effect = higher value
Summary of the method: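 Percent growth inhibition was derived by comparing compound-exposed mutant yeast with vehicle-exposed cultures. The strain carries alterations in DNA damage repair.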

[4] = NCI Yeast Anticancer Drug Screen. Data for the cln2 rad14 strain (AID 165);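 further: 0% = growth equal to vehicle treated cultures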; details: S. cerevisiae cln2 rad14 strain, at 50.0 µM, stronger effect = higher value
Summary of the method: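 Yeast carrying cln2 and rad14 alterations (cell cycle control and DNA damage repair) were exposed to compounds. Growth inhibition was measured against vehicle-treated controls.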

[5] = NCI Yeast Anticancer Drug Screen. Data for the bub3 strain (AID 167); details: S. cerevisiae bub3 mutant strain, at 50.0 µM, stronger effect = higher value
Summary of the method: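 Screening used yeast with an engineered genetic alteration affecting cell cycle control. Compound-exposed cultures were compared with vehicle cultures, and reduced growth was taken as inhibition.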

[6] = NCI Yeast Anticancer Drug Screen. Data for the mlh1 rad18 strain (AID 175); details: S. cerevisiae mlh1 rad18 strain growth inhibition; at 50.0 µM; stronger effect = higher value
Summary of the method: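 Growth inhibition of the yeast strain was measured after compound exposure and expressed relative to vehicle-treated controls. The strain carries defined defects in DNA damage repair.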

Measured: growth inhibition

Cc1c2ccccc2nc(CSc2n[nH]c(=S)s2)[n+]1[O-]
inactive: [1] -8.55% | [2] 18.6% | [3] 8% | [4] -44.5% | [5] 8.5% | [6] 20%

CC1OC2CC(O)C1(O)C1=C2C(O)=C(C(N)=O)C(=N)C1=O (configuration not stated)
inactive: [1] 12.3% | [2] -15.6% | [3] 19.4% | [4] 6.8% | [5] 5.35% | [6] -21.4%

COC(=O)c1ccccc1NC(=O)Nc1ccccc1
inactive: [1] 3.1% | [2] 9.35% | [3] 3.25% | [4] -14.9% | [5] 4.25% | [6] 8.35%

OCCCCCCO
inactive: [1] -2.55% | [2] -15.6% | [3] 16.1% | [4] -16.7% | [5] 4.3% | [6] 12.3%

Cc1cc(C)n2nc3c4ccsc4ncc3c2n1
inactive: [1] -5.2% | [2] -5.45% | [3] -15.9% | [4] 2.45% | [5] 0.1% | [6] -6.8%

Cc1c(C)c(C)c(CC2(C)CSC2)c(CC2(C)CSC2)c1C
inactive: [1] -1.65% | [2] -20.2% | [3] -12.6% | [4] 14.6% | [5] -41.8% | [6] 10.9%

Clc1nc(Cl)c2ncn(C3CCCCO3)c2n1 (configuration not stated)
inactive: [1] 26.4% | [2] 26.1% | [3] 5.05% | [4] 4.6% | [5] 38.2% | [6] 14.3%

NCCCOCCN1CCN(c2ccccc2)CC1
inactive: [1] -0.75% | [2] -27.2% | [3] 0.75% | [4] -39.5% | [5] 2.95% | [6] 7.25%

CCCCCCCCN1COC2CCc3ccccc3C21 (configuration not stated)
active: [1] 93.5% | [2] 93.8% | [3] 93.8% | [4] 87.6% | [5] 94% | [6] 92.3%

O=C(C[n+]1cc(Br)cc(Br)c1)c1ccc2ccccc2c1
inactive: [1] 27.2% | [2] 3.45% | [3] 7.7% | [4] 11.8% | [5] 20.2% | [6] 43.6%

CCCCCCCCCCC/C=N\[N+](C)(C)C
active: [1] 98.3% | [2] 99.3% | [3] 98.7% | [4] 96.8% | [5] 98.8% | [6] 98.2%

NC(=O)/C(=C(/O)C(=O)O)c1ccnc2ccccc12
inactive: [1] 4.85% | [2] -4.8% | [3] 7.35% | [4] -41% | [5] -4.2% | [6] -2.15%

CC(=O)c1cccc2cc(CC(=O)c3ccccc3)c(=O)oc12
inactive: [1] 12.2% | [2] 5.6% | [3] 6.4% | [4] -33.1% | [5] 11.1% | [6] 1.35%

O=C(O)/C=C/C=C/c1ccccc1
inactive: [1] 8.9% | [2] 8.95% | [3] 49.9% | [4] -2.7% | [5] 16.4% | [6] 32.8%

CCN(C)c1ccccc1
inactive: [1] -5.8% | [2] -27.8% | [3] -3.2% | [4] -31.9% | [5] -6.6% | [6] 11.2%

O=C(COc1ccc(Cl)c(Cl)c1)Nc1cccc(C(=O)CCl)c1
inactive: [1] 36.6% | [2] 50% | [3] 45.5% | [4] 9.1% | [6] 62.8%
active: [5] 81.3%

CC1=C(Br)C(=O)C(C(C)C)=CC1=O
inactive: [1] -38.2% | [2] -20.6% | [3] -6.75% | [4] -4.9% | [5] 3.5% | [6] 0.9%

CC(=O)c1cc(C)c(C)cc1C
inactive: [1] -13.9% | [2] 7.6% | [3] -2.5% | [4] -12% | [5] 1.65% | [6] -12.5%

O=c1cc(-c2cccs2)ss1
inactive: [1] 18.4% | [2] 5.25% | [3] -0.65% | [4] -34.6% | [5] 13.8% | [6] 25%

CCOC(=O)N/N=C(\Cc1ccccc1)OCC
inactive: [1] 16% | [2] 13.2% | [3] 8.45% | [4] 13.7% | [5] 14.6% | [6] 39.2%

O=C(O)C#Cc1ccccc1[N+](=O)[O-]
inactive: [1] 21.1% | [2] 25.1% | [3] 11.3% | [4] -15.4% | [5] 14.9% | [6] 9.35%

CNc1ccc(O)cc1
inactive: [1] 3.6% | [2] 6.9% | [3] 5.75% | [4] -24.4% | [5] -0.05% | [6] 15.4%

O=S(=O)(N1CCOCC1)N1CCOCC1
inactive: [1] -3.9% | [2] -7.7% | [3] -3.55% | [4] -25.6% | [5] 25.6% | [6] 3.85%

O=c1cc(-c2ccccc2)nc(/C=C(\O)c2ccncc2)n1-c1ccccc1
inactive: [1] -4.25% | [2] -18.9% | [3] 0.4% | [4] 10.1% | [5] 15.5% | [6] -8.15%

CC(C)CC(NC(=O)C(N)CSSCC(N)C(=O)NC(CC(C)C)C(=O)O)C(=O)O (stereo not drawn) (I: H-Cys-Leu-OH / II: H-Cys-Leu-OH; disulfide I:1-II:1; configuration not given here)
inactive: [1] -10.6% | [2] -6.85% | [3] -9.8% | [4] -23.1% | [5] -1.25% | [6] -6.9%

O=c1[nH]c(=O)c2[nH]c(=O)[nH]c2[nH]1
inactive: [1] 8.35% | [2] -7.15% | [3] -13.5% | [4] 27.9% | [5] 7.25% | [6] -17.9%

COc1ccc(C(C)=O)c(OC(C)=O)c1OC(C)=O
inactive: [1] 4.05% | [2] 0.95% | [3] 6.25% | [4] 10% | [5] 5.8% | [6] 17.2%

COc1cccc(NC(=S)Nn2c(C)nc3ccccc3c2=O)c1
inactive: [1] -25.2% | [2] -14% | [3] -17.1% | [4] 0.25% | [5] -11.3% | [6] -28.6%

O=C(Cc1ccccc1)N[C@@H]1COC(=O)C2CCCN2C(=O)[C@@H]2CCCN2C1=O (some centres not stated) (PhAc-[dS]-Pro-[ξP]; ester 1-C)
inactive: [1] -11.6% | [2] -1.7% | [3] 4.25% | [4] 27.4% | [5] 12.3% | [6] 0.65%

O=c1c2cccnc2[nH]c2ccc3[nH]ncc3c12
inactive: [1] -17.2% | [2] -25.9% | [3] -13.4% | [4] 26.4% | [5] -30.9% | [6] 15.6%

CCOc1cc(/C=N/NC(=O)N(c2ccccc2)c2ccccc2)ccc1O
inactive: [1] 4.25% | [2] -8.6% | [3] 25.6% | [4] 12.8% | [5] 24.6% | [6] 7.35%

Oc1ccc2c(c1)c1ccccc1c1ncccc21
inactive: [1] 46% | [2] 3.4% | [3] 43.6% | [4] 3.7% | [5] 9.35% | [6] 49%

Cn1ccc2c(C(=O)c3ccccc3)cccc2c1=O
inactive: [1] 7.75% | [2] -5.7% | [3] -4.75% | [4] 9.7% | [5] 0.5% | [6] -10.5%

CCN(CC)CCCNc1ccnc2ccc(Cl)cc12
inactive: [1] -9.9% | [2] -15.6% | [3] 5.45% | [4] -17.9% | [5] 13.9% | [6] 2.55%

CCOc1c(F)ccc(F)c1-c1c(F)ccc(F)c1OCC
inactive: [1] -7.5% | [2] -0.3% | [3] 5.65% | [4] 2.4% | [5] 3.3% | [6] -5.2%

N#CC1c2ccccc2C=CN1C(=O)c1ccccc1 (configuration not stated)
inactive: [1] -15.9% | [2] -15.9% | [3] 12.5% | [4] -18.9% | [5] -8.95% | [6] -24.4%

Cc1cccc(C)c1NC(=S)N(CCC#N)C1CC(C)CC(C)(C)C1 (configuration not stated)
inactive: [1] 3.45% | [2] 4.35% | [3] 19.6% | [4] -2.8% | [5] 19.9% | [6] -20%

CC1NC(=O)C(C)C(c2ccccc2)N(N=O)C1c1ccccc1 (configuration not stated)
inactive: [1] -10.7% | [2] 7.8% | [3] 14.6% | [4] 0.05% | [5] -25.6% | [6] 11%

N#CC1=C(N)N(c2ccccc2)C(c2ccco2)C1(C#N)C#N (configuration not stated)
inactive: [1] 4.85% | [2] 13.3% | [3] 9.85% | [4] 3.35% | [5] -13.7% | [6] 6.25%

N/C(=C\C(=O)c1ccccc1)C(=O)c1ccccc1
inactive: [1] 5.7% | [2] 4.65% | [3] -15.5% | [4] -10.7% | [5] 0.65% | [6] -1.55%

CCN(CC)c1ccc(C(C#N)(c2ccc(N(CC)Cc3cccc(S(=O)(=O)O)c3)cc2)c2ccc(N(CC)Cc3cccc(S(=O)(=O)O)c3)cc2)cc1
inactive: [1] -1% | [2] 8.15% | [3] 4.55% | [4] -7.7% | [5] -7.45% | [6] 29.6%

Nc1ccc(S(=O)(=O)N/N=C/c2ccco2)cc1
inactive: [1] 27.1% | [2] -25.1% | [3] 2.8% | [4] 1.6% | [5] -50.5% | [6] -15.1%

Reference: PubChem BioAssay (NCI)
